Measured values taken from PubChem BioAssay (NCATS).
Records with an inconclusive call do not appear. A call without a number means that no potency is given here. Values without a mark were called inactive. Active and inactive are the calls of the source. Calls come from the whole dose curve; as a rule, active = well fitted curve in the direction sought with a large enough effect; inconclusive = small, poorly fitted or top-dose-only effect, or another doubt; inactive = no such curve, though single readings can be large; an effect the other way counts as inactive or inconclusive.

How the values were obtained:
[1] = system: OV90; experiment: Primary qHTS to identify gynecologic anti-cancer compounds using libraries of approved drugs and bioactive compounds (AID 1345084); conditions: Gynecologic cancer cell panel viability, ATPlite luminescence, 48 h; series mostly up to 57.5 µM; note: nearly all actives have a fitted effect of over 55% in size
Procedure, shortened: (§1)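 Luminescence from the ATPlite ATP-monitoring reagent indicates viable cell number; lower signal means cytotoxicity. Cells received compound 16 h after seeding and were exposed for 48 h across five concentrations.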

[2] = system: PA-1; experiment: as above; conditions: Gynecologic cancer cell panel viability, ATPlite luminescence, 48 h; series mostly up to 57.5 µM
Procedure, shortened: as §1

[3] = system: SKOV3; experiment: as above; conditions: Gynecologic cancer cell panel viability, ATPlite luminescence, 48 h; series mostly up to 57.5 µM
Procedure, shortened: as §1

[4] = system: Tov-21-G; experiment: as above; conditions: Gynecologic cancer cell panel viability, ATPlite luminescence, 48 h; series mostly up to 57.5 µM
Procedure, shortened: as §1

[5] = system: Tov112D; experiment: as above; conditions: Gynecologic cancer cell panel viability, ATPlite luminescence, 48 h; series mostly up to 57.5 µM
Procedure, shortened: as §1

[6] = Drug repurposing screens with cells derived from glioblastoma tumor samples (AID 1345199); conditions: GBM patient neurospheres viability, ATP luminescence, 48 h; note: nearly all actives have a fitted effect of over 40% in size
Procedure, shortened: (§2)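 Primary testing used CD133+ neurospheres from four GBM patients, seven concentrations, 48 h exposure and ATP-based viability; confirmation added three slower-growing patient lines.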

[7] = system: astro; experiment: as above; conditions: viability, ATP luminescence, 48 h; series mostly up to 45.9 µM
Procedure, shortened: as §2

[8] = at 45.9 µM (top of the series), tumour line B
[9] = at 45.9 µM (top of the series), tumour line D
[10] = at 46 µM (top of the series), tumour line A
[11] = at 46.1 µM (top of the series), tumour line C
Potency is the fitted concentration of half-maximal effect.

SMILES	Potency [1]	Potency [2]	Potency [3]	Potency [4]	Potency [5]	activity, negative = cell killing [6, 8] [%]	activity, negative = cell killing [6, 9] [%]	activity, negative = cell killing [6, 10] [%]	activity, negative = cell killing [6, 11] [%]	Potency [7]	Potency ([6]; tumour line A)
COc1cc(S(N)(=O)=O)cc(C(=O)O)c1OC	inactive	inactive	inactive	inactive	inactive						
c1ccc2c(c1)CCc1ccccc1N2	inactive	inactive	22.4 µM (active)	inactive	inactive						
CC(Oc1c(Cl)cccc1Cl)C1=NCCN1 (configuration not stated)	inactive	inactive	inactive	inactive	inactive						
COC(=O)C1=C(C)NC(C)=C(C(=O)OCCc2ccc(N3CCN(C(c4ccccc4)c4ccccc4)CC3)cc2)C1c1cccc([N+](=O)[O-])c1 (configuration not stated)	inactive	inactive	inactive	inactive	inactive						
CC(=O)N(c1onc(C)c1C)S(=O)(=O)c1ccc(N)cc1	inactive	inactive	inactive	inactive	inactive						
CSCC[C@H](NC(=O)[C@H](Cc1c[nH]c2ccccc12)NC(=O)CCNC(=O)OC(C)(C)C)C(=O)N[C@@H](CC(=O)O)C(=O)N[C@@H](Cc1ccccc1)C(N)=O	inactive	inactive	inactive	inactive	inactive						
CNC(=O)c1cnn(-c2nc(N)c3ncn([C@@H]4O[C@H](CO)[C@@H](O)[C@H]4O)c3n2)c1	inactive	inactive	inactive	inactive	inactive						
O=C(O)CCCC[P+](c1ccccc1)(c1ccccc1)c1ccccc1	inactive	inactive	inactive	inactive	inactive						
[O-][n+]1cccc(/C(Cl)=N/OC[C@@H](O)CN2CCCCC2)c1	inactive	inactive	inactive	inactive	inactive						
COc1c(N2C[C@@H]3CCCN[C@@H]3C2)c(F)cc2c(=O)c(C(=O)O)cn(C3CC3)c12	inactive	inactive	inactive	inactive	inactive						
O=C(O)C(=O)Nc1cccc(-c2nn[nH]n2)c1	inactive	inactive	inactive	inactive	inactive						
CC(=O)c1cc2ccccc2s1	inactive	inactive	inactive	inactive	inactive						
CC(C)C(=O)OCc1cccc(OC(=O)[C@@H]2N3C(=O)[C@@H](NC(=O)Cc4ccccc4)[C@H]3SC2(C)C)c1	inactive	inactive	inactive	inactive	inactive						
COC(=O)c1ccc(NC(C)=O)cc1OC	inactive	inactive	inactive	inactive	inactive						
Fc1ccc(C(c2ccc(F)cc2)N2CCNCC2)cc1	inactive	inactive	inactive	inactive	inactive						
CN1CCN(N)CC1	inactive	inactive	inactive	inactive	inactive						
COc1ccc(OC(=O)N(CC(=O)O)Cc2ccc(OCCc3nc(-c4ccccc4)oc3C)cc2)cc1	inactive	inactive	inactive	inactive	inactive						
Cc1[nH]cnc1-c1ccc(Cl)cc1	inactive	inactive	inactive	inactive	inactive						
CN(C)CCN1CCN(c2cccc(Cl)c2)C1=O	inactive	inactive	inactive	inactive	inactive						
Cc1cc2nc3ccc(=[N+](C)C)cc-3sc2cc1N	22.4 µM (active)	3.55 µM (active)	35.5 µM (active)	28.2 µM (active)	12.6 µM (active)						
C[C@@H]1C[C@H]2[C@@H]3CCC4=CC(=O)C=C[C@]4(C)[C@@]3(F)[C@@H](O)C[C@]2(C)[C@@]1(O)C(=O)COC(=O)c1ccncc1	inactive	inactive	inactive	inactive	inactive						

SMILES	Potency [1]	Potency [2]	Potency [3]	Potency [4]	Potency [5]	activity, negative = cell killing [6, 8] [%]	activity, negative = cell killing [6, 9] [%]	activity, negative = cell killing [6, 10] [%]	activity, negative = cell killing [6, 11] [%]	Potency [7]	Potency ([6]; tumour line A)
COc1ccc2c(c1)c(CC(=O)OC/C=C(\C)CC/C=C(\C)CCC=C(C)C)c(C)n2C(=O)c1ccc(Cl)cc1	inactive	inactive	inactive	inactive	inactive						
Cc1c(F)cc2c(=O)c(C(=O)O)cn3c2c1CCC3C (configuration not stated)	inactive	inactive	inactive	inactive	inactive						
CCOC(=O)C(=O)c1csc(NC=O)n1	inactive	inactive	inactive	inactive	inactive						
Cc1onc(-c2c(Cl)cccc2Cl)c1C(=O)Cl	inactive	inactive	inactive	inactive	inactive						
C=C(C)C(=O)OCC(O)CO (configuration not stated)	inactive	inactive	inactive	inactive	inactive						
O=C(O)c1cn(C2CC2)c2cc(Cl)c(F)cc2c1=O	inactive	inactive	inactive	inactive	inactive						
CC(C)C(=O)Nc1cccc(C2CN3CCSC3=N2)c1 (configuration not stated)	inactive	inactive	inactive	inactive	inactive						
CN1Cc2cc(C(=O)N3CCC(C4CCNCC4)CC3)ccc2N[C@@H](CC(=O)O)C1=O	inactive	inactive	inactive	inactive	inactive						
CCN(CC)CC(=O)Oc1ccc(NC(C)=O)cc1	inactive	inactive	inactive	inactive	inactive						
COc1ccc2cc(C=O)ccc2c1	inactive	inactive	inactive	inactive	inactive						
CCCOc1ccc2c(c1)CC[C@@H]1[C@@H]2CC[C@]2(C)C(OC)CC[C@@H]12 (some centres not stated)	inactive	inactive	inactive	inactive	inactive						
CCC(=O)O[C@]1(C(=O)COC)[C@@H](C)C[C@H]2[C@@H]3CCC4=CC(=O)C=C[C@]4(C)C3(F)[C@@H](O)C[C@@]21C (some centres not stated)	inactive	inactive	inactive	inactive	inactive						
CN(C)CCN(Cc1ccsc1)c1ccccn1	inactive	inactive	inactive	inactive	inactive						
CC(C)C[C@@H]1[C@H](c2ccccc2)OC(=O)N1CCCN1CCCCCC1	inactive	inactive	inactive	inactive	inactive						
CNC(=O)c1c(I)c(NC(C)=O)c(I)c(C(=O)O)c1I	inactive	inactive	inactive	inactive	inactive						
Cc1ccc(C(=O)C(=O)O)cc1C	inactive	inactive	inactive	inactive	inactive						
CC(C)CCCC(C)NCCC(C)C (configuration not stated)	inactive	inactive	inactive	inactive	inactive						
CCCCOCCOC(=O)c1cccnc1	inactive	inactive	inactive	inactive	inactive						
CCCCCCCC(=O)[O-].CCCCCCCC(=O)[O-].[Zn+2]	inactive	inactive	inactive	inactive	inactive						
CC(=O)OCC[N+](C)(C)C	inactive	inactive	inactive	inactive	inactive	-0.685	1.13	-13.5	18	inactive	
C1N2CN3CN1CN(C2)C3	inactive	inactive	inactive	inactive	inactive	-5.59	-12.9	-29.1	5.12	inactive	

SMILES	Potency [1]	Potency [2]	Potency [3]	Potency [4]	Potency [5]	activity, negative = cell killing [6, 8] [%]	activity, negative = cell killing [6, 9] [%]	activity, negative = cell killing [6, 10] [%]	activity, negative = cell killing [6, 11] [%]	Potency [7]	Potency ([6]; tumour line A)
CC(=O)N1CCN(c2ccc(O)cc2)CC1	inactive	inactive	inactive	inactive	inactive						
N#Cc1cc(NC(=O)C(=O)O)c(Cl)c(NC(=O)C(=O)O)c1	inactive	inactive	inactive	inactive	inactive						
CCN1CCCC1CN (configuration not stated)	inactive	inactive	inactive	inactive	inactive						
O=C1NC(c2ccccc2)(c2ccccc2)C(=O)N1COP(=O)(O)O	inactive	inactive	inactive	inactive	inactive						
Nc1cc(C(F)(F)F)ccc1S	inactive	inactive	inactive	inactive	inactive						
CN1CCCN=C1/C=C/c1cccs1	inactive	inactive	inactive	inactive	inactive	-1.18	-9.69	-29.5	6.9	inactive	
CCCc1ccc(OCC(=O)N2CCN(C(=O)COc3ccc(CCC)cc3OC)CC2)c(OC)c1	inactive	inactive	inactive	inactive	inactive						
O=C(O)CCCC[C@@H]1SC[C@@H]2NC(=O)N[C@@H]21	inactive	inactive	inactive	inactive	inactive	-20.7	-14.6		-26	inactive	17.8 µM (active)
COc1ccc2nc(SCc3ncc(C)c(OC)c3C)[nH]c2c1	inactive	inactive	inactive	inactive	inactive						
Cc1ccc(/C=N/n2c(-c3ccccc3)csc2=S)cc1	inactive	inactive	inactive	inactive	inactive	-0.779	-6.23		-16.1	inactive	17.8 µM (active)
COc1cc2nc(Cl)nc(N)c2cc1OC	inactive	inactive	inactive	inactive	inactive						
Cc1oc(=O)oc1COC(=O)[C@@H]1N2C(=O)[C@@H](NC(=O)[C@H](N)c3ccccc3)[C@H]2SC1(C)C	inactive	inactive	inactive	inactive	inactive						
CC1c2ccccc2CN1NC(=O)c1ccc(Cl)c(S(N)(=O)=O)c1 (configuration not stated)	inactive	inactive	inactive	inactive	inactive	-2.5	-6.17	-22.8	-11.2	inactive	
CCOc1c(N2CCOCC2)cnn(C)c1=O	inactive	inactive	inactive	inactive	inactive						
Nc1nnnn1-c1ccccc1	inactive	inactive	inactive	inactive	inactive	-11.1	-15.7	-29.5	12.1	inactive	
O=C1OC2(c3ccccc31)c1cc(I)c(O)c(I)c1Oc1c2cc(I)c(O)c1I	inactive	inactive	inactive	inactive	inactive	-23.6					11.2 µM (active)
Cc1ccc(C(C)OC(=O)C2(C)CCC(C(=O)O)C2(C)C)cc1 (configuration not stated)	inactive	inactive	inactive	inactive	inactive						
O=C1c2ccccc2CCc2ccccc21	inactive	inactive	inactive	inactive	inactive						
O=C(C1CCCCC1)N1CC(=O)N2CCCc3ccccc3C2C1 (configuration not stated)	inactive	inactive	inactive	inactive	inactive						
O=P(O)(O)OCC(O)CO (configuration not stated)	inactive	inactive	inactive	inactive	inactive	-9.32	5.18	-22.7	-0.918	inactive	
